Several values for one entry are separate records, joined by “and”; a condition that tells them apart may be missing. Identical values can stand only once. A structure can be active in one record and inactive in another. Activity calls are given as the source filed them. Rule for the calls: active = hit-call score of the fitted dose curve at least 0.9, where 1 is the maximum; inactive = score below 0.9.

AC50 and outcome data for 30 compounds are collected here from PubChem BioAssay (EPA / NIEHS).

Read-out in one experiment: Vascular cell adhesion molecule 1 (VCAM1), VCAM1 (gene 7412)
Nature of the experiment: BSK_BF4T_VCAM1: BioMAP Diversity Plus: BF4T Assay for Vascular cell adhesion molecule 1 (VCAM1) Biomarker Activity (AID 2284249). The conditions noted are these: primary human bronchial epithelial cells with fibroblasts. The method, boiled down:
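Human bronchial epithelial cell and dermal fibroblast co-culture exposed 24 h. VCAM-1 measured by ELISA; parallel SRB total-protein staining for cytotoxicity. Fitted in positive direction relative to DMSO.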
For `O=C(Cl)C(F)(F)C(F)(F)C(F)(F)C(F)(F)C(F)(F)C(F)(F)C(F)(F)C(F)(F)F`, the half-maximal activity concentration (AC50) (as a rule, the midpoint of the concentration-response curve, whichever way the signal moves) is 38.9 µM (active) and 47.4 µM (active) and 45.5 µM (active).
For `C=C(C)C(=O)OCC(F)(F)C(F)(F)C(F)(F)F`, the result was inactive.
Turning to `FC(F)(F)C(F)(F)C(F)(F)C(F)(F)C(F)(F)C(F)(F)C(F)(F)C(F)(F)CCS`, the result was inactive.
The same measure, in the same setting: the same measure for `CCO[Si](CCC(F)(F)C(F)(F)C(F)(F)C(F)(F)C(F)(F)C(F)(F)F)(OCC)OCC`: “inactive”; for `O=C(O)C(F)(F)C(F)(F)C(F)(F)F`: “inactive”; for `FC(F)(F)C(F)(F)C(F)(F)C(F)(F)CCI`: “inactive”.
As to `COC(=O)CCC(F)(F)C(F)(F)C(F)(F)C(F)(F)F`, the outcome was inactive.
For `CC(C)(C)C(=O)CC(=O)C(F)(F)C(F)(F)C(F)(F)F`, the result was inactive.
In the case of `OCC(F)(F)C(F)(F)C(F)(F)C(F)(F)C(F)(F)C(F)F`, the result was inactive.
For `N=C(N)C(F)(F)C(F)(F)C(F)(F)C(F)(F)C(F)(F)C(F)(F)C(F)(F)F`, the result was inactive.

Read-out in a further experiment: Collagen I, COL1A1 (gene 1277)
Kind of experiment: BSK_hDFCGF_CollagenI: BioMAP Diversity Plus: hDFCGF Assay for Collagen I Biomarker Activity (AID 2284250). The note with it: primary human foreskin fibroblasts. The method, boiled down: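 Primary human foreskin fibroblasts (hDFCGF system) exposed to chemical for 24 h; Collagen I measured by ELISA. Activity fitted in the positive direction relative to DMSO baseline, with SRB total-protein staining in parallel cultures for overt cytotoxicity.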
On to `FC(F)(F)C(F)(F)C(F)(F)C(F)(F)C(F)(F)C(F)(F)C(F)(F)C(F)(F)CCS`, for which the result was inactive.
Take `OCCCC(F)(F)C(F)(F)C(F)(F)C(F)(F)C(F)(F)C(F)(F)C(F)(F)F`: the concentration at half-maximal activity (AC50) was 15.8 µM (active) and 7.13 µM (active).
`FC(F)(F)C(F)(F)C(F)(F)C(F)(F)C(F)(F)C(F)(F)C(F)(F)C(F)(F)F`: the outcome was inactive.
Still for that read-out and setting: the same measure for `O=S(=O)(OCC(F)F)C(F)(F)F`: “inactive”.
As for `FC(F)(F)C(F)(F)CNCC(F)(F)C(F)(F)F`, the outcome was inactive.
As for `FC1CC(F)(F)C(F)(F)C1(F)F` (stereo not given), the outcome was inactive.
On the same count and under the same terms, the same measure for `FC(F)(F)C(F)(F)C(F)(F)N(C(F)(F)C(F)(F)C(F)(F)F)C(F)(F)C(F)(F)C(F)(F)F`: “inactive”; for `O=C(O)C(F)(F)C(F)(F)F`: “inactive”.

Read-out in the next experiment: Interferon-inducible T-cell alpha chemoattractant (ITAC), CXCL11 (gene 6373)
Kind of experiment: BSK_hDFCGF_ITAC: BioMAP Diversity Plus: hDFCGF Assay for Interferon-inducible T-cell alpha chemoattractant (ITAC) Biomarker Activity (AID 2284251). The conditions noted are these: primary human foreskin fibroblasts. The method, boiled down:
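Fibroblasts (human foreskin, primary) are treated with chemical, cultured 24 h, then assayed for I-TAC by ELISA. Overt toxicity is checked in parallel cultures by sulforhodamine B staining of total protein at the same time point.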
For the compound `OCCCC(F)(F)C(F)(F)C(F)(F)F`, the outcome was inactive.
In the case of `O=C(O)C(F)(F)C(F)(F)OC(F)(F)F`, the result was inactive.
For `OCC(F)(F)C(F)(F)C(F)(F)C(F)F`, the result was inactive.
For `O=C(CC(=O)C(F)(F)C(F)(F)F)C(F)(F)F`, the outcome was inactive.
With `O=C(Cl)C(F)(F)C(F)(F)C(F)(F)C(F)(F)C(F)(F)C(F)(F)C(F)(F)C(F)(F)F`, the concentration at half-maximal activity (AC50) was 20.4 µM (active) and 48.2 µM (active) and 30 µM (active).
Regarding `C=C(C)C(=O)OCC(F)(F)C(F)(F)C(F)(F)F`, the outcome was inactive.
Consider `FC(F)(F)C(F)(F)C(F)(F)C(F)(F)C(F)(F)C(F)(F)CCS`, for which the result was inactive.
Regarding `FC(F)(F)C(F)(F)C(F)(F)C(F)(F)C(F)(F)C(F)(F)C(F)(F)C(F)(F)CCS`, the result was inactive.
Turning to `OCCCC(F)(F)C(F)(F)C(F)(F)C(F)(F)C(F)(F)C(F)(F)C(F)(F)F`, the AC50 was 13 µM (active) and 11.8 µM (active).
`CCO[Si](CCC(F)(F)C(F)(F)C(F)(F)C(F)(F)C(F)(F)C(F)(F)F)(OCC)OCC`: the outcome was inactive.
As for `FC(F)(F)C(F)(F)C(F)(F)CI`, the AC50 is 220 nM (active) and the outcome was inactive.
With `O=S(=O)(O)C(F)(F)C(F)(F)C(F)(F)C(F)(F)C(F)(F)C(F)(F)C(F)(F)F`, the result was inactive.
As to `O=C(O)C(F)(F)C(F)(F)C(F)(F)C(F)(F)F`, the result was inactive.
Consider `O=C(O)C(F)(F)C(F)(F)C(F)(F)F`, for which the result was inactive.
As for `FC(F)(F)C(F)(F)C(F)(F)C(F)(F)C(F)(F)C(F)(F)C(F)(F)C(F)(F)F`, the outcome was inactive.
Still for that read-out and setting: the same measure for `FC(F)(F)C(F)(F)C(F)(F)C(F)(F)CCI`: “inactive”; for `O=S(=O)(OCC(F)F)C(F)(F)F`: “inactive”.
Take `CCCCCCCCC(F)(F)C(F)(F)C(F)(F)C(F)(F)C(F)(F)C(F)(F)F`: the outcome was inactive.
With `C=CC(F)(F)C(F)(F)C(F)(F)C(F)(F)C(F)(F)C(F)(F)C(F)(F)C(F)(F)F`, the outcome was inactive.
With `COC(=O)CCC(F)(F)C(F)(F)C(F)(F)C(F)(F)F`, the result was inactive.
Consider `CC(C)(C)C(=O)CC(=O)C(F)(F)C(F)(F)C(F)(F)F`, for which the outcome was inactive.
Still for that read-out and setting: the same measure for `FC(F)(F)C(F)(F)CNCC(F)(F)C(F)(F)F`: “inactive”.
Turning to `O=P(O)(O)OCCC(F)(F)C(F)(F)C(F)(F)C(F)(F)C(F)(F)C(F)(F)F`, the AC50 is 5830 nM (active) and the result was inactive.
Turning to `FC1CC(F)(F)C(F)(F)C1(F)F` (stereo not given), the outcome was inactive.
Turning to `FC(F)(F)C(F)(F)C(F)(F)N(C(F)(F)C(F)(F)C(F)(F)F)C(F)(F)C(F)(F)C(F)(F)F`, the result was inactive.
In the case of `OCC(F)(F)C(F)(F)C(F)(F)C(F)(F)C(F)(F)C(F)F`, the outcome was inactive.
With `C=CC(=O)OCC(F)(F)C(F)(F)C(F)(F)C(F)(F)COC(=O)C=C`, the AC50 was 6.61 µM (active) and 5.23 µM (active).
The same measure, in the same setting: as for `O=C(O)C(F)(F)C(F)(F)C(F)(F)C(F)(F)C(F)(F)C(F)(F)C(F)(F)C(F)(F)Cl`, the figure is 29 µM (active) and 36.7 µM (active).
Take `O=C(O)C(F)(F)C(F)(F)F`: the outcome was inactive.
In the case of `N=C(N)C(F)(F)C(F)(F)C(F)(F)C(F)(F)C(F)(F)C(F)(F)C(F)(F)F`, the half-maximal activity concentration (AC50) was 57.6 µM (active) and 52.7 µM (active).
